# In PubChem BioAssay AID1159580 (chemical genetic matrix, 2015):
# Where “and” joins values, the source holds several entries; their conditions need not be identical. Identical values can stand only once. Among all 5,500 compounds or so, about 2,000 (36%) were called active. Another 18% or so got no clear call; they are omitted. No stated cut-off is given here; in the data, active means normalized growth mostly below about 0.91 (no sharp cut-off); inconclusive means no clear call, values can overlap the other calls; inactive means mostly above about 0.92. This is one part of the list. The source holds several records for some structures; these can differ, active in one and inactive in another.
# Test: chemical genetic growth profiling, strain panel (AID 1159580);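 further: tested at 20 µM; growth read once vehicle control cultures reached saturation at 30 °C; 1 = growth at the plate median or of vehicle wells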
# Settings: growth OD
smiles,measurement,setting,value
CC(C)COCC(CN(Cc1ccccc1)c1ccccc1)N1CCCC1 (stereo not given),normalized growth,"S. cerevisiae deletion strains, locus YJR075W, strain HOC1, stronger effect = lower value",0.798 (active) and 1.01 (inactive)
same,normalized growth,"S. cerevisiae deletion strains, locus YKL009W, strain mrt4, stronger effect = lower value",0.935 (inactive)
same,normalized growth,"S. cerevisiae deletion strains, locus YKL068W, stronger effect = lower value",0.989 (inactive)
same,normalized growth,"S. cerevisiae deletion strains, locus YKL085W, strain MDH1 (second series), stronger effect = lower value",0.979 (inactive)
same,normalized growth,"S. cerevisiae deletion strains, locus YKL085W, strain MDH1, stronger effect = lower value",0.979 (inactive)
same,normalized growth,"S. cerevisiae deletion strains, locus YKL160W, strain elf1, stronger effect = lower value",1.02 (inactive)
same,normalized growth,"S. cerevisiae deletion strains, locus YKL190W, strain CNB1, stronger effect = lower value",0.923 (inactive)
same,normalized growth,"S. cerevisiae deletion strains, locus YKR001C, strain vps1, stronger effect = lower value",0.793 (active)
same,normalized growth,"S. cerevisiae deletion strains, locus YKR026C, strain gcn3, stronger effect = lower value",1.03 (inactive)
same,normalized growth,"S. cerevisiae deletion strains, locus YKR091W, strain srl3, stronger effect = lower value",1.02 (inactive)
same,normalized growth,"S. cerevisiae deletion strains, locus YLL001W, strain dnm1, stronger effect = lower value",1.03 (inactive)
same,normalized growth,"S. cerevisiae deletion strains, locus YLL026W, stronger effect = lower value",1.02 (inactive)
same,normalized growth,"S. cerevisiae deletion strains, locus YLL041C, strain sdh2, stronger effect = lower value",1.05 (inactive)
same,normalized growth,"S. cerevisiae deletion strains, locus YLR027C, strain aat2, stronger effect = lower value",1.01 (inactive)
same,normalized growth,"S. cerevisiae deletion strains, locus YLR039C, strain RIC1, stronger effect = lower value",0.705 (inactive)
same,normalized growth,"S. cerevisiae deletion strains, locus YLR058C, strain SHM2, stronger effect = lower value",0.858 (active)
same,normalized growth,"S. cerevisiae deletion strains, locus YLR102C, strain apc9, stronger effect = lower value",0.989 (inactive)
same,normalized growth,"S. cerevisiae deletion strains, locus YLR113W, strain HOG1, stronger effect = lower value",1.01 (inactive)
same,normalized growth,"S. cerevisiae deletion strains, locus YLR221C, strain rsa3, stronger effect = lower value",0.996 (inactive)
same,normalized growth,"S. cerevisiae deletion strains, locus YLR258W, strain gsy2, stronger effect = lower value",1.03 (inactive)
same,normalized growth,"S. cerevisiae deletion strains, locus YLR262C, strain YPT6 (second series), stronger effect = lower value",1.01 (inactive)
same,normalized growth,"S. cerevisiae deletion strains, locus YLR262C, strain YPT6, stronger effect = lower value",0.59 (active)
same,normalized growth,"S. cerevisiae deletion strains, locus YLR268W, strain sec22, stronger effect = lower value",0.935 (inactive)
same,normalized growth,"S. cerevisiae deletion strains, locus YLR320W, strain mms22, stronger effect = lower value",0.948 (inactive)
same,normalized growth,"S. cerevisiae deletion strains, locus YLR330W, strain CHS5, stronger effect = lower value",0.95 (inactive)
same,normalized growth,"S. cerevisiae deletion strains, locus YLR342W, strain FKS1 (second series), stronger effect = lower value",0.707 (active)
same,normalized growth,"S. cerevisiae deletion strains, locus YLR342W, strain FKS1, stronger effect = lower value",1 (inactive)
same,normalized growth,"S. cerevisiae deletion strains, locus YLR357W, strain rsc2, stronger effect = lower value",1.01 (inactive)
same,normalized growth,"S. cerevisiae deletion strains, locus YLR370C, strain arc18, stronger effect = lower value",1.04 (inactive)
same,normalized growth,"S. cerevisiae deletion strains, locus YLR371W, strain rom2, stronger effect = lower value",0.961 (inactive)
same,normalized growth,"S. cerevisiae deletion strains, locus YLR384C, strain iki3, stronger effect = lower value",1.03 (inactive)
same,normalized growth,"S. cerevisiae deletion strains, locus YLR418C, strain cdc73, stronger effect = lower value",0.698 (active)
same,normalized growth,"S. cerevisiae deletion strains, locus YML016C, strain PPZ1, stronger effect = lower value",0.973 (inactive)
same,normalized growth,"S. cerevisiae deletion strains, locus YML032C, strain rad52, stronger effect = lower value",0.904 (active)
same,normalized growth,"S. cerevisiae deletion strains, locus YML120C, strain ndi1, stronger effect = lower value",1.05 (inactive)
same,normalized growth,"S. cerevisiae deletion strains, locus YML124C, strain tub3, stronger effect = lower value",0.989 (inactive)
same,normalized growth,"S. cerevisiae deletion strains, locus YMR058W, strain fet3, stronger effect = lower value",0.997 (inactive)
same,normalized growth,"S. cerevisiae deletion strains, locus YMR078C, strain ctf18, stronger effect = lower value",0.986 (inactive)
same,normalized growth,"S. cerevisiae deletion strains, locus YMR125W, strain sto1, stronger effect = lower value",1.03 (inactive)
same,normalized growth,"S. cerevisiae deletion strains, locus YMR129W, stronger effect = lower value",1.02 (inactive)
same,normalized growth,"S. cerevisiae deletion strains, locus YMR205C, strain PFK2, stronger effect = lower value",1.02 (inactive)
same,normalized growth,"S. cerevisiae deletion strains, locus YMR223W, strain ubp8, stronger effect = lower value",0.894 (active)
same,normalized growth,"S. cerevisiae deletion strains, locus YMR231W, strain pep5, stronger effect = lower value",1.04 (inactive)
same,normalized growth,"S. cerevisiae deletion strains, locus YMR307W, strain GAS1, stronger effect = lower value",0.726 (inactive)
same,normalized growth,"S. cerevisiae deletion strains, locus YNL067W, strain RPL9B, stronger effect = lower value",0.843 (active)
same,normalized growth,"S. cerevisiae deletion strains, locus YNL071W, strain lat1, stronger effect = lower value",1.03 (inactive)
same,normalized growth,"S. cerevisiae deletion strains, locus YNL128W, strain TEP1, stronger effect = lower value",0.981 (inactive)
same,normalized growth,"S. cerevisiae deletion strains, locus YNL153C, strain GIM3, stronger effect = lower value",0.823 (active)
same,normalized growth,"S. cerevisiae deletion strains, locus YNL175C, strain NOP13, stronger effect = lower value",1 (inactive)
same,normalized growth,"S. cerevisiae deletion strains, locus YNL183C, strain NPR1, stronger effect = lower value",0.935 (inactive)
same,normalized growth,"S. cerevisiae deletion strains, locus YNL197C, strain WHI3, stronger effect = lower value",1.02 (inactive)
same,normalized growth,"S. cerevisiae deletion strains, locus YNL209W, strain ssb2, stronger effect = lower value",1.03 (inactive)
same,normalized growth,"S. cerevisiae deletion strains, locus YNL224C, strain SQS1, stronger effect = lower value",1.01 (inactive)
same,normalized growth,"S. cerevisiae deletion strains, locus YNL233W, strain BNI4, stronger effect = lower value",0.781 (active)
same,normalized growth,"S. cerevisiae deletion strains, locus YNL248C, strain rpa49, stronger effect = lower value",1.02 (inactive)
same,normalized growth,"S. cerevisiae deletion strains, locus YNL250W, strain rad50, stronger effect = lower value",0.957 (inactive)
same,normalized growth,"S. cerevisiae deletion strains, locus YNL271C, strain bni1, stronger effect = lower value",0.992 (inactive)
same,normalized growth,"S. cerevisiae deletion strains, locus YNL298W, strain CLA4, stronger effect = lower value",0.994 (inactive)
same,normalized growth,"S. cerevisiae deletion strains, locus YNL307C, strain MCK1, stronger effect = lower value",0.965 (inactive)
same,normalized growth,"S. cerevisiae deletion strains, locus YNL322C, strain KRE1 (second series), stronger effect = lower value",1.06 (inactive)
same,normalized growth,"S. cerevisiae deletion strains, locus YNL322C, strain KRE1, stronger effect = lower value",1 (inactive)
same,normalized growth,"S. cerevisiae deletion strains, locus YNR049C, strain mso1, stronger effect = lower value",1.02 (inactive)
same,normalized growth,"S. cerevisiae deletion strains, locus YNR052C, strain pop2, stronger effect = lower value",0.887 (active)
same,normalized growth,"S. cerevisiae deletion strains, locus YOL006C, strain TOP1, stronger effect = lower value",0.242 (active)
same,normalized growth,"S. cerevisiae deletion strains, locus YOL012C, strain htz1",0.611 (inactive)
same,normalized growth,"S. cerevisiae deletion strains, locus YOL147C, strain pex11, stronger effect = lower value",0.989 (inactive)
same,normalized growth,"S. cerevisiae deletion strains, locus YOR001W, strain rrp6, stronger effect = lower value",1.01 (inactive)
same,normalized growth,"S. cerevisiae deletion strains, locus YOR061W, strain CKA2, stronger effect = lower value",0.93 (inactive)
same,normalized growth,"S. cerevisiae deletion strains, locus YOR069W, strain VPS5, stronger effect = lower value",0.983 (inactive)
same,normalized growth,"S. cerevisiae deletion strains, locus YOR070C, strain gyp1, stronger effect = lower value",1.02 (inactive)
same,normalized growth,"S. cerevisiae deletion strains, locus YOR080W, strain dia2, stronger effect = lower value",1.06 (inactive)
same,normalized growth,"S. cerevisiae deletion strains, locus YOR083W, strain WHI5 (second series), stronger effect = lower value",1.03 (inactive)
same,normalized growth,"S. cerevisiae deletion strains, locus YOR083W, strain WHI5, stronger effect = lower value",0.967 (inactive)
same,normalized growth,"S. cerevisiae deletion strains, locus YOR106W, strain vam3, stronger effect = lower value",1.03 (inactive)
same,normalized growth,"S. cerevisiae deletion strains, locus YOR136W, strain idh2, stronger effect = lower value",0.954 (inactive)
same,normalized growth,"S. cerevisiae deletion strains, locus YOR144C, strain elg1, stronger effect = lower value",0.99 (inactive)
same,normalized growth,"S. cerevisiae deletion strains, locus YOR184W, strain ser1, stronger effect = lower value",0.888 (inactive)
same,normalized growth,"S. cerevisiae deletion strains, locus YOR231W, strain MKK1, stronger effect = lower value",0.982 (inactive)
same,normalized growth,"S. cerevisiae deletion strains, locus YOR265W, strain rbl2, stronger effect = lower value",1.02 (inactive)
same,normalized growth,"S. cerevisiae deletion strains, locus YOR270C, strain vph1, stronger effect = lower value",0.972 (inactive)
same,normalized growth,"S. cerevisiae deletion strains, locus YOR290C, strain snf2, stronger effect = lower value",1.02 (inactive)
same,normalized growth,"S. cerevisiae deletion strains, locus YOR316C, strain cot1, stronger effect = lower value",0.979 (inactive)
same,normalized growth,"S. cerevisiae deletion strains, locus YPL051W, strain arl3, stronger effect = lower value",0.99 (inactive)
same,normalized growth,"S. cerevisiae deletion strains, locus YPL055C, strain LGE1, stronger effect = lower value",0.653 (active)
same,normalized growth,"S. cerevisiae deletion strains, locus YPL078C, strain atp4, stronger effect = lower value",1.04 (inactive)
same,normalized growth,"S. cerevisiae deletion strains, locus YPL106C, strain sse1, stronger effect = lower value",1.06 (inactive)
same,normalized growth,"S. cerevisiae deletion strains, locus YPL240C, strain hsp82, stronger effect = lower value",1.02 (inactive)
same,normalized growth,"S. cerevisiae deletion strains, locus YPL241C, strain CIN2, stronger effect = lower value",0.98 (inactive) and 1 (inactive)
same,normalized growth,"S. cerevisiae deletion strains, locus YPL256C, strain CLN2, stronger effect = lower value",0.98 (inactive)
same,normalized growth,"S. cerevisiae deletion strains, locus YPR119W, strain clb2, stronger effect = lower value",0.989 (inactive)
same,normalized growth,"S. cerevisiae deletion strains, locus YPR141C, strain kar3, stronger effect = lower value",0.984 (inactive)
same,normalized growth,"S. cerevisiae deletion strains, locus YPR163C, strain tif3, stronger effect = lower value",0.792 (active)
same,normalized growth,"S. cerevisiae deletion strains, locus YPR167C, strain met16, stronger effect = lower value",0.988 (inactive)
same,normalized growth,"S. cerevisiae deletion strains, strain wtn01, stronger effect = lower value",0.912 (inactive)
same,normalized growth,"S. cerevisiae strains, strain wild type, stronger effect = lower value",0.878 (active)
